Results filed as inconclusive are left out. Activity calls are given as the source filed them. How the source made its calls: active means hit-call score of the fitted dose curve at least 0.9, where 1 is the maximum; inconclusive means response in the unintended direction; inactive means score below 0.9.

Broadly, the AC50 is the concentration giving half of the maximal activity seen.

Read-out in this assay: xenobiotic metabolism (CYP1A1), CYP1A1 (gene 1543)
Kind of assay: CLD_CYP1A1_24hr: CellzDirect (CLD) Gene Expression Assay for xenobiotic metabolism (CYP1A1) at 24 hours (AID 2283673). As to the method: CLD_24hr is a cell-based, multiplexed-readout assay that uses hepatocyte, a human liver primary cell, with measurements taken at 24 hours after chemical dosing in a 96-well plate.CLD_CYP1A1_24hr is one of 16 assay component(s) measured or calculated from the CLD_24hr assay. It is designed to make measurements of mRNA induction, a form of inducible reporter, as detected with chemiluminescence signals by Quantitative Nuclease Protection Assay (qNPA) technology.Data from the assay component CLD_CYP1A1_24hr was analyzed at the endpoint, CLD_CYP1A1_24hr, in the positive analysis fitting direction relative to DMSO as the negative control and baseline of activity. Using a type of inducible reporter, gain-of-signal activity can be used to understand changes in the reporter gene as they relate to the gene CYP1A1. Furthermore, this assay endpoint can be referred to as a primary readout. To generalize the intended target to other relatable targets, this assay endpoint is annotated to the cyp intended target family, where subfamily is xenobiotic metabolism.
Human hepatocyte cultures were treated daily for two consecutive days with fresh dosing solutions containing appropriate concentrations of the 320 ToxCast chemicals (chemical identities were blinded to CellzDirect and other ToxCast collaborators), vehicle control (0.2% DMSO), and positive control inducers as summarized in Table 1. Due to the large number of treatment groups and chemicals examined, the ToxCast chemicals were divided into two groups (spanning two independent cultures of hepatocytes from separate donor preparations (Hu778: ToxCast plates 1 and 2; Hu776: ToxCast plates 3 and 4). Each preparation of human hepatocyte cultures was treated with respective vehicle control, medium only control, set of six positive controls/reference chemicals for the five hepatic receptor pathways, and a subset of eight of the ToxCast chemicals (indoxacarb, pyrithiobac-sodium, norflurazon, cyhalofop-butyl, methomyl, thiram, acetochlor, and propiconazole). These replicate data, coupled with internal replicates designed within the blinded ToxCast chemical library, provided additional data to evaluate interindividual differences between hepatocyte preparations and their potential impact on chemical profiles.Cell morphology and integrity were evaluated using phase-contrast microscopy as an indicator of hepatocyte cell health (Tyson & Green, 1987). Cultures for each treatment group (i.e., media, vehicle [0.2% DMSO], positive control inducers [multiple concentrations], and the ToxCast chemicals [multiple concentrations]) were observed and cell morphology was assessed relative to vehicle control cultures at each harvest time point (0, 6, 24, or 48 h). […] Images were evaluated at the conclusion of the study to assess changes in cell integrity and account for the effects of chemical exposure on uncharacteristic changes in concentration-dependent gene expression profiles. The results from these determinations of apparent cytotoxicity were annotated (yes/no) alongside the corresponding qNPA data for reference.At the conclusion of each treatment period, hepatocyte cultures (96-well) were washed with 1 volume of HBSS, lysed by addition of 25 ul ArrayPlate lysis buffer (HTG, Tucson, AZ), and 70 ul/well of Denaturation Oil, denatured by incubation at 95C for 10 min, and frozen at approximately -70C until analysis by nuclease protection assay (qNPA) (Roberts et al., 2007). For qNPA analysis, cell lysates were thawed at 50C for approximately 30 min, qNPA probes were added, and samples were incubated at 95C for 10 min to begin the detection process by denaturing the target RNA, dissociating the duplexes and secondary structure hybridization. At the conclusion of the hybridization period, S1 nuclease reagent was added to each sample to digest all nonprotected nucleotides at 50C for 60-90 min. […]
For the compound `COP(=S)(OC)Oc1ccc([N+](=O)[O-])cc1`, the concentration at half-maximal activity (AC50) was 4.2 µM (active). For the compound `COC(=O)c1ccccc1S(=O)(=O)NC(=O)Nc1nc(C)nc(OC)n1`, the compound was called inactive.

With `Cc1cc(C)nc(NC(=O)NS(=O)(=O)c2ccccc2C(=O)OC2COC2)n1`, the half-maximal activity concentration (AC50) is 5.65 µM (active).

For `CCCN(CCC)c1c([N+](=O)[O-])cc(C(F)(F)F)cc1[N+](=O)[O-]`, the AC50 was 8.5 µM (active). For the compound `OCCOc1ccccc1`, the compound was classed as inactive.

`O=C(NC(=O)c1c(F)cccc1F)Nc1ccc(OC(F)(F)C(F)OC(F)(F)F)c(Cl)c1` (stereo not given): the compound was called inactive. On to `CC(C)(C)C(O)C(Oc1ccc(Cl)cc1)n1cncn1` (stereo not given), for which the AC50 was 2.22 µM (active).

On to `CNC(=O)Oc1ccccc1OC(C)C`, for which the outcome was inactive. Same read-out and setting: in the case of `CNC(=O)CSP(=S)(OC)OC` it was “inactive”. `CCc1ccc(C(=O)NN(C(=O)c2cc(C)cc(C)c2)C(C)(C)C)cc1`: the half-maximal activity concentration (AC50) is 9.97 µM (active). For `Clc1ccccc1-c1nnc(-c2ccccc2Cl)nn1`, the half-maximal activity concentration (AC50) is 5.94 µM (active). For the compound `CCN(CC)C(=O)SCc1ccc(Cl)cc1`, the compound was classed as inactive. Take `CNC(=O)/C=C(\C)OP(=O)(OC)OC`: the outcome was inactive. For the compound `CCOc1nc(NC)nc(NC(=O)NS(=O)(=O)c2ccccc2C(=O)OC)n1`, the AC50 is 7.53 µM (active). On to `O=[N+]([O-])c1c(Cl)c(Cl)c(Cl)c(Cl)c1Cl`, for which the AC50 was 20 µM (active).

With `CCS(=O)(=O)c1cccnc1S(=O)(=O)NC(=O)Nc1nc(OC)cc(OC)n1`, the AC50 was 1.9 µM (active). Regarding `O=S1OCC2C(CO1)C1(Cl)C(Cl)=C(Cl)C2(Cl)C1(Cl)Cl` (stereo not given), the compound was classed as inactive. Take `CCOCN(C(=O)CCl)c1c(C)cccc1CC`: the AC50 was 1.99 µM (active). Consider `COP(=S)(OC)Oc1ccc(SC)c(C)c1`, for which the AC50 is 20 µM (active).

For the compound `CC(C)OC(=O)Nc1cccc(Cl)c1`, the half-maximal activity concentration (AC50) was 5.63 µM (active). `O=C(O)COc1ccc(Cl)cc1Cl`: the call was inactive. Same read-out and setting: in the case of `COP(=O)(OC)OC=C(Cl)Cl` it was “inactive”. Same read-out and setting: the entry for `CC(C)N(C(=O)COc1nnc(C(F)(F)F)s1)c1ccc(F)cc1` is “inactive”; for `O=C1c2ccccc2C(=O)N1SC(Cl)(Cl)Cl` it is “inactive”; for `CCC(C)(C)C(=O)OC1=C(c2ccc(Cl)cc2Cl)C(=O)OC12CCCCC2` it is “inactive”. As for `COC(=O)c1ccccc1CS(=O)(=O)NC(=O)Nc1nc(OC)cc(OC)n1`, the concentration at half-maximal activity (AC50) is 32.4 µM (active).

Consider `O=C(Nc1ccccc1)Nc1cnns1`, for which the AC50 is 2 µM (active). On to `O=[N+]([O-])/N=C1\NCCN1Cc1ccc(Cl)nc1`, for which the compound was classed as inactive.

Consider `CC1(C)C(C=C(Cl)Cl)C1C(=O)OC(C#N)c1ccc(F)c(Oc2ccccc2)c1` (stereo not given), for which the compound was called inactive. Take `CN1CSC(=S)N(C)C1`: the AC50 is 3.9 µM (active).

On to `CC1(c2ccc(Oc3ccccc3)cc2)OC(=O)N(Nc2ccccc2)C1=O` (stereo not given), for which the AC50 is 3.89 µM (active).

As to `CCC(C)Nc1c([N+](=O)[O-])cc(C(C)(C)C)cc1[N+](=O)[O-]` (stereo not given), the call was inactive. In the case of `Cc1[nH]c(=O)n(C(C)(C)C)c(=O)c1Cl`, the concentration at half-maximal activity (AC50) was 7.51 µM (active). As to `Oc1cc(Cl)ccc1Oc1ccc(Cl)cc1Cl`, the call was inactive. Regarding `CC[C@H](C)[C@H]1O[C@]2(C=C[C@@H]1C)C[C@@H]1C[C@@H](C/C=C(\C)[C@@H](O[C@H]3C[C@H](OC)[C@@H](O[C@H]4C[C@H](OC)[C@@H](O)[C@H](C)O4)[C@H](C)O3)[C@@H](C)/C=C/C=C3\CO[C@@H]4[C@H](O)C(C)=C[C@@H](C(=O)O1)[C@]34O)O2` (tested in a mixture with another compound), the concentration at half-maximal activity (AC50) was 35.2 µM (active).

For `O=C(O)C(F)(F)C(F)(F)C(F)(F)C(F)(F)C(F)(F)C(F)(F)C(F)(F)F`, the compound was classed as inactive. `C[C@H]1[C@H](c2ccc(Cl)cc2)SC(=O)N1C(=O)NC1CCCCC1`: the concentration at half-maximal activity (AC50) was 3.97 µM (active).

As for `CCCN(CCOc1c(Cl)cc(Cl)cc1Cl)C(=O)n1ccnc1`, the AC50 is 1.89 µM (active). As for `CC(C)(C)C(O)/C(=C\c1ccc(Cl)cc1Cl)n1cncn1` (stereo not given), the AC50 was 6.46 µM (active).

On to `COc1nn(CSP(=S)(OC)OC)c(=O)s1`, for which the concentration at half-maximal activity (AC50) was 4.39 µM (active).

(Values after PubChem BioAssay (EPA / NIEHS).)
